From PubChem BioAssay
GLP1R ag: qHTS of GLP-1 Receptor Agonists. HEK293 GLP-1R CRE-luciferase, luminescence, 4-6 h; cells express a hypersensitive GLP-1R form. Potency, µM (titrated, usually from 45.6 µM), usual class: activators. actives 0.007% (n = 380,000). Glucagon-like peptide 1 receptor (Homo sapiens), P43220. AID 624172, 2012
Target sequence (P43220 whole entry, looked up): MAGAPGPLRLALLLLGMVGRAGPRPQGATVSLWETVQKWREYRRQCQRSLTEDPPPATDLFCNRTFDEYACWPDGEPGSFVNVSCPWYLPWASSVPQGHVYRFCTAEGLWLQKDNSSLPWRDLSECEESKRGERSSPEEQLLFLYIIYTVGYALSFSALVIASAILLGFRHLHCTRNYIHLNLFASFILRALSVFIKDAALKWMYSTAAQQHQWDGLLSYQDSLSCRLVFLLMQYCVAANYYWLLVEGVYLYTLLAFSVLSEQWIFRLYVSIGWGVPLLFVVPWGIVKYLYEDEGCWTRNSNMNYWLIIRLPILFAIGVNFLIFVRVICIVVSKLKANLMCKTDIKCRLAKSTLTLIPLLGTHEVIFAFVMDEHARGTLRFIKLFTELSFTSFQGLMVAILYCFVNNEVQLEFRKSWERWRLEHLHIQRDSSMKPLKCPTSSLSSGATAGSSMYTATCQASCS
ClpP mod: qHTS Assay for Activators of ClpP | ATP-dependent Clp protease proteolytic subunit (Bacillus subtilis (strain 168)), P80244 | purified B. subtilis ClpP, FRET peptide cleavage, 20 min | Potency, µM (series often up to 57.5 µM) | actives 1.9% (n = 340,000); active = well fitted falling curve with a large enough effect; inconclusive = small, poorly fitted or top-dose-only effect; inactive = no such curve, though single readings can be large or run the other way; also: the source files actives as falling curves though it sought activators and does not explain the sign; nearly all actives have a fitted effect of over 65% in size
Target sequence (P80244 whole entry, looked up): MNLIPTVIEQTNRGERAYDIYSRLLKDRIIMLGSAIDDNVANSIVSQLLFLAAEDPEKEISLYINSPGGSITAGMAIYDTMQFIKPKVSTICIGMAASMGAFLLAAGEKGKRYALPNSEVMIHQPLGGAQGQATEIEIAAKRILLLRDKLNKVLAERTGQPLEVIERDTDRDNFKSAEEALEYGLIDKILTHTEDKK
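FRET quenching reversal measured ClpP activation: 10 microg/mL B. subtilis ClpP at pH 8 with the FRET-FV decapeptide, read at 430 nm after 320 nm excitation. The 20-min minus 0-min signal was scaled between DMSO/no-enzyme wells and ADEP (5.8 microM final).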
DRD3 antagonist: qHTS of D3 Dopamine Receptor Antagonist: qHTS. D(3) dopamine receptor (Homo sapiens), P35462. D3R cells, DiscoveRx beta-arrestin luminescence, antagonist mode; active compounds read low. max response, negative = inhibition, %. actives 2.5% (n = 360,000); in the data active = max response below about -50%; inconclusive = no clear call, values can overlap the other calls
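Cells expressing the human receptor were seeded at 1500 cells/well, incubated overnight at 37 degrees C in 5% CO2, then exposed to library compounds with dopamine controls for 90 minutes at 37 degrees C before luminescent detection.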
GLP1R inv ag: qHTS of GLP-1 Receptor Inverse Agonists (Inhibition Mode); HEK293 GLP-1R CRE-luciferase, luminescence, 24 h; GLP-1R form is constitutively active; Potency, µM (titrated, usually from 38.3 µM), hits mostly inhibitors; actives 1.6% (n = 410,000); AID 624417, 2012; also: nearly all actives have a fitted effect of over 55% in size
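Readout was luciferase luminescence, measured 12 min after detection reagent at room temperature. Beforehand, GLP-1R reporter HEK293 cells had sat 12 h, then received compounds for 24 hr at 37 deg C.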
DRD3 agonist: qHTS of D3 Dopamine Receptor Agonist: qHTS; D(3) dopamine receptor (Homo sapiens), P35462; D3R DiscoveRx beta-arrestin cells, luminescence, 90 min; max activation, %; actives 0.58% (n = 410,000); in the data active = max activation above about 30%
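Agonist-mode cell screen: cells plated at 1500/well and incubated overnight at 37 °C, then exposed to library compounds for 90 min at 37 °C. Detection reagent was added for 30–60 min at room temperature, and luminescence was read.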
HEK293 tox: qHTS of GLP-1 Receptor Inverse Agonists: Cytotox Screen. actives 0.13% (n = 410,000). AID 624418, 2012. Potency, µM (titrated, usually from 38.3 µM), actives largely listed as inhibitors. HEK293 cAMP-luciferase reporter cells, luminescence, 24 h;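 also: loss of luciferase light is scored as toxicity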
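Quantitative HTS format, 1536 wells, 200 cells/uL seeded. Compounds: 23 nL, 24 h, 37 °C. Detection: luciferase reagent, luminescence at 12 min RT; decreased signal taken as cytotoxic.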
Large screens that a line does not name were inactive. In the library only some 5.7% were active in any assay of this set; here they are far more common. Unless noted, calls follow the shape of the dose curve; as a rule, active = well fitted curve in the direction sought with a large enough effect; inconclusive = small, poorly fitted or top-dose-only effect, or another doubt; inactive = no such curve, though single readings can be large; an effect the other way counts as inactive or inconclusive.

COc1ccccc1NC(=O)c1cc(C(=O)Nc2ccccc2OC)n(C)n1	none (no result: ClpP mod)
O=C(NCc1ccccc1F)C(=O)NCC(c1ccc2c(c1)OCO2)N1CCOCC1 (stereo not drawn)	none (no result: GLP1R ag, DRD3 antagonist)
Cc1onc(-c2ccccc2Cl)c1C(=O)Nc1nnc(-c2ccc(F)cc2)s1	GLP1R inv ag inconclusive
Cn1cccc1-c1cc(C(=O)N/N=C/c2ccccc2Cl)[nH]n1	DRD3 antagonist -78
Cc1c(/C=N/NC(=O)c2ccccc2O)c2ccccn2c1C(=O)c1ccc(F)cc1	ClpP mod inconclusive, DRD3 agonist 31, HEK293 tox inconclusive
COCCNc1nc(Oc2ccccc2)c2sccc2n1	none
CCn1ncc(CN2CCCC(C(=O)Nc3cccc(-c4cc5ccccc5[nH]4)c3)C2)c1C (stereo not drawn)	ClpP mod inconclusive, GLP1R inv ag 3.5µM, HEK293 tox inconclusive
O=C(/C=C/c1c(Cl)cccc1Cl)n1cccn1	DRD3 antagonist -74, HEK293 tox inconclusive
C[C@H](NC(=O)c1nc[nH]c1C(=O)N1CCN(C(=O)OC(C)(C)C)CC1)C(=O)OC(C)(C)C	none
Cc1ccc(S(=O)(=O)N2C[C@]3(O)C[C@@H]4C(=O)N(c5ccccc5)C(=O)[C@@H]4C[C@]3(OC(=O)NCC3CCCCC3)C2)cc1	none
CN=c1scc(-c2ccco2)n1/N=C/c1ccc(O)c(O)c1	DRD3 agonist 51, HEK293 tox inconclusive (no result: ClpP mod)
O=c1cc(-c2ccccc2)n(S(=O)(=O)c2ccccc2)o1	DRD3 antagonist inconclusive
Cc1ccc(NC(=O)COc2ccccc2C(=O)Nc2ccccc2)cc1	none (no result: GLP1R ag, DRD3 antagonist, GLP1R inv ag, DRD3 agonist, HEK293 tox)
CSc1ccc(CCNc2ncnc3onc(-c4ccc(Cl)cc4)c23)cc1	GLP1R inv ag inconclusive (no result: GLP1R ag, DRD3 antagonist)
Cc1noc(C)c1C(=O)OCC(=O)Nc1cccc(S(=O)(=O)N(C)C)c1	none
CCCCSc1ccc2nc(-c3ccc(C#N)cc3)cn2c1	ClpP mod inconclusive, GLP1R inv ag inconclusive
Cc1ccn2c(NC(=O)C(C)(C)Oc3ccc(Cl)cc3)c(-c3cccs3)nc2c1	ClpP mod 32µM, GLP1R inv ag inconclusive, HEK293 tox inconclusive
Cc1ccc(C)c(Nc2nn3c(=O)c4ccc(C(=O)NCc5ccccc5)cc4nc3s2)c1	GLP1R inv ag inconclusive (no result: DRD3 antagonist)
CN(C(=O)COC(=O)C12CC3CC(CC(Cl)(C3)C1)C2)C1(C#N)CCCCC1	GLP1R inv ag 13µM
Cc1cc(NCc2ccccn2)nc2ccccc12	ClpP mod inconclusive
CCCCN1C[C@H](CO)Oc2cccc(F)c2S1(=O)=O	none
O=C(NC(=S)NCc1nc2ccccc2[nH]1)c1ccccc1F	DRD3 antagonist -63
COC(=O)[C@H](CC(C)C)NC(=O)/C=C/[C@H]1O[C@@H](n2ccc(=O)[nH]c2=O)[C@H](O)[C@@H]1O	none
C=C(C)C1CC=C(CN2CCC(C(=O)OCC)CC2)CC1 (stereo not drawn)	DRD3 antagonist -60.6
COC(=O)c1sccc1S(=O)(=O)N(CC(=O)Nc1cccc(C)c1C)c1ccc(C)c(C)c1	GLP1R inv ag 11µM (no result: GLP1R ag, DRD3 antagonist)
O=C(NCCN1CCC(n2c(=O)[nH]c3ccccc32)CC1)c1cccnc1Cl	DRD3 antagonist -69
COc1ccc(-c2cc3nc(NCc4ccc(C)cc4C)n(C)c(=O)c3s2)cc1OC	ClpP mod inconclusive
O=c1oc(CCCO)cc2ccc(C#Cc3ccsc3)cc12	none
CC1CCN(S(=O)(=O)c2ccc3c(c2)N(CC(=O)NCCCN2CCCC(C)C2)C(=O)CO3)CC1 (stereo not drawn)	DRD3 antagonist -89.0, GLP1R inv ag inconclusive
O=[N+]([O-])c1ccc2nc(Cl)nc(-c3ccccc3)c2c1	DRD3 antagonist -56
COc1ccc(C2C(C#N)=C(N)Oc3n[nH]c(C)c32)cc1Cn1nnc2ccccc21 (stereo not drawn)	ClpP mod inconclusive, DRD3 antagonist -61.5
Cc1ccc(C)c(N2CCN(C(=O)CCc3nc(-c4ccccc4C(F)(F)F)no3)CC2)c1	GLP1R inv ag inconclusive, DRD3 agonist 39
COc1ccc(-c2cc(=O)c3cc(OCC(=O)OC(C)C)ccc3o2)cc1	none (no result: GLP1R ag, DRD3 antagonist)
COc1cc(-c2nc3ccccn3c2NCc2ccccc2)ccc1SC1CCCCC1	ClpP mod inconclusive, GLP1R inv ag inconclusive, DRD3 agonist 87
Cc1ccccc1CCNC(=O)c1ccc(NC(=O)N2CC(C)Sc3ccccc32)cc1 (stereo not drawn)	GLP1R inv ag inconclusive (no result: GLP1R ag, DRD3 antagonist)
Cc1cn([C@H]2C[C@H](O)[C@@H](CNCC3=Cc4cc(O)ccc4OC3)O2)c(=O)[nH]c1=O	DRD3 antagonist inconclusive, DRD3 agonist 39
CCOc1ccc(CNC(=O)c2cc3ccccn3n2)cc1	none (no result: GLP1R ag, DRD3 antagonist)
Cc1ccc(O/C=C2/Nn3c(nnc3-c3cc(-c4ccccc4)n[nH]3)S2)cc1	none (no result: GLP1R ag, DRD3 antagonist, GLP1R inv ag, DRD3 agonist, HEK293 tox)
CC(=O)Nc1ccc(NC(=S)NC(=O)c2oc3ccccc3c2C)cc1	none
CCCN1CCN(c2nnc(-n3cccc3C(=O)Nc3cc(Cl)ccc3C)s2)CC1	none (no result: GLP1R ag, DRD3 antagonist)
Oc1c(C(c2ccc(Cl)cc2)N2CCCC2)cc(Cl)c2cccnc12 (stereo not drawn)	DRD3 antagonist -105.7, GLP1R inv ag 5.62µM, HEK293 tox inconclusive
O=C(CCN1C(=O)C2C3C=CC(C3)C2C1=O)N1CCN(c2ccccc2Cl)CC1 (stereo not drawn)	DRD3 antagonist -79.9
CCN(CC)c1ccc(-c2nn3c(-c4ccccc4OC)nnc3s2)cc1	ClpP mod 7.94µM, HEK293 tox inconclusive
COc1cccc(C2=Cc3ccc(F)cc3C(CC(C)=O)N2c2ccc(C#CC3(O)CCCCC3)cc2)c1 (stereo not drawn)	ClpP mod inconclusive, GLP1R inv ag 5µM
Oc1c(Br)cc(Br)cc1/C=N/n1c(-c2ccccc2)n[nH]c1=S	DRD3 antagonist -51, GLP1R inv ag inconclusive
O=C(NCc1ccco1)C(c1cccs1)N(C(=O)C1COc2ccccc2O1)c1cccc(O)c1 (stereo not drawn)	GLP1R inv ag 11µM
O=C(NCCc1ccccc1)c1cc(-c2ccccc2)nc2n[nH]c(-c3ccccc3)c12	ClpP mod 28µM, GLP1R inv ag inconclusive (no result: GLP1R ag, DRD3 antagonist)
COc1ccc(C(CNC(=O)c2cc3ccccc3o2)N2CCCC2)cc1 (stereo not drawn)	DRD3 antagonist -84, GLP1R inv ag inconclusive
COc1ccc(-n2nc([N+](=O)[O-])c(=NCc3cccnc3)n2O)cc1	none
